Here are results for 91 compounds from PubChem BioAssay AID463173 (ICCB-Longwood Screening Facility, Harvard Medical School, 2010).

Molecules are shown by their SMILES. The whole screen tested about 52,000 compounds, of which about 4,300 (8.3%) were called active. For the sample, actives were picked, then their nearest neighbours and some compounds at random. A number with no mark means an inactive call. Rule as the data show it: active = survival mostly below about 52% (no sharp cut-off); inactive = mostly above about 56%.

The assay deals with DeltatarO mutant. Briefly: S. aureus survival, RN4220 and DeltatarO strains – OD600, teichoic acid synthesis inhibitors, primary screen (AID 463173). The settings on record: S. aureus RN4220 wild type/DeltatarO growth, OD600, 18 h, hits give low values, screened at 18.75 µg/mL (by protocol).
Turning to `CCN(CC)S(=O)(=O)c1ccc2oc(C(=O)Nc3ccc(Br)cc3F)c(C)c2c1`, the survival is 69%.

`Cc1cc(C)c(NC(=O)c2nc3ccccc3nc2N2CCCCC2)c(C)c1`: the survival is 90%.

As for `CN1C(=O)/C(=C2/SC(=S)N(c3cccc(O)c3)C2=O)c2ccccc21`, the survival was 54%.

As for `O=C(Nc1ccc(O)c(-c2nc3ccccc3o2)c1)c1ccco1`, the survival is 71%.

Consider `O=C(O)CN1C(=O)/C(=c2\sc3nc4ccccc4n3c2=O)c2ccccc21`, for which the survival was 81%.

Regarding `Cc1c(C(=O)NCc2ccc(Cl)cc2)sc2nc3n(c(=O)c12)CCC3`, the survival is 102%.

In the case of `COc1ccc(S(=O)(=O)c2cc3cc(C(C)(C)C)cc(O)c3oc2=O)cc1`, the survival was 26% (active).

Consider `O=C(CC1C(=O)N(c2ccccc2)C(=O)N1CCC1=CCCCC1)Nc1ccc(F)cc1` (stereo unspecified), for which the survival was 48%.

For the compound `Cc1nc2ccc(S(=O)(=O)N(C)CC(=O)Nc3ccc(C(C)C)cc3)cc2s1`, the survival was 113%.

For `CCCNC(=O)CCn1nc(-c2ccccc2)c2ccccc2c1=O`, the survival was 70%.

On to `Cc1ccccc1CN1C(=O)c2ccccc2S(=O)(=O)c2ccc(C(=O)OCC3CCCO3)cc21` (stereo unspecified), for which the survival was 71%.

Turning to `CCOc1ccccc1C(=O)N(C)c1ccccc1`, the survival is 92%.

Regarding `CCc1ccc(-c2nc3cc(NC(=O)c4ccc(F)cc4)ccc3o2)cc1`, the survival was 83%.

For `Cc1nn(-c2nc(-c3ccc(F)cc3)cc(C(F)(F)F)n2)c(C)c1Br`, the survival was -2% (active).

With `COc1cc2c(cc1NC(=O)COc1cc(C)cc(C)c1)oc1ccccc12`, the survival is 59%.

On to `Cc1ccc(CNC(=O)c2cnc(N3CCCCC3)c3ccccc23)cc1`, for which the survival was 80%.

For the compound `Cc1cc(OC(=O)c2cc(-c3ccc4c(c3)OCCO4)on2)ccc1Cl`, the survival is -1% (active).

`COc1ccc(C(=O)c2cnc3ccc(C)cc3c2S(=O)(=O)c2ccccc2)cc1`: the survival was 69%.

Turning to `Cc1ccc(C2c3[nH]c4ccccc4c3CCN2C(=O)CSc2ccccc2)cc1` (stereo unspecified), the survival is 69%.

On to `CC(C)CCOc1ccc(Cn2c(=O)oc3ccccc32)cc1`, for which the survival is 127%.

For `CCNC(=S)N1CCC(C(=O)c2ccc3c(c2)OCCO3)CC1`, the survival was 58% (active).

Turning to `Cc1cc(C)n2nc(C(=O)N/N=C/c3ccncc3)nc2n1`, the survival was 76%.

Take `COC(=O)CSc1nc2sc3c(c2c(=O)n1Cc1ccccc1)CCC(C(C)(C)C)C3` (stereo unspecified): the survival is 66%.

As to `Cc1ccc(CSc2nnc3[nH]c(=O)cc(C)n23)cc1`, the survival is 71%.

Turning to `CCc1ccc(NC(=O)c2ccc(F)c(S(=O)(=O)NC3CCCCCC3)c2)cc1`, the survival was -2% (active).

Consider `Cc1cc(C)c(NC(=O)Cn2nnc(C(=O)NCc3cccs3)c2N)c(C)c1`, for which the survival was 91%.

Take `Cc1ccc(CCNC(=O)CCn2c(=O)c3cccn3c3ccc(F)cc32)cc1`: the survival is 39% (active).

`ON(Cn1nnc2ccccc21)Cn1nnc2ccccc21`: the survival was 102%.

`CCOC(=O)c1c(-c2ccccc2)oc2ccc(NS(=O)(=O)c3ccc(C)cc3)cc12`: the survival was 83%.

Take `Cc1ccc(NC(=O)C2CCN(c3nnc(C)c4c(C)n(-c5ccccc5)nc34)CC2)cc1Cl`: the survival is 71%.

On to `CSc1nc2c(sc3ccccc32)c(=O)n1Cc1ccc(C)cc1`, for which the survival was 96%.

In the case of `Cc1ccc(CNC(=O)c2ccc3c(c2)N(Cc2cccc(Cl)c2)C(=O)CS3)cc1`, the survival was 40% (active).

`Cc1ccc(CNC(=O)c2sc3nc(C)cc(C)c3c2-n2cccc2)cc1`: the survival is 90%.

With `Clc1ccccc1-c1nc(Nc2ccccc2)nc2ccc(Br)cc12`, the survival is 47% (active).

Turning to `Cc1c(Cl)cccc1NC(=O)NCCOCCn1c(=O)oc2ccccc21`, the survival was 51%.

As to `CCN(CC)CCNC(=O)c1[nH]c2ccccc2c1Sc1ccc(Cl)cc1`, the survival is 45%.

With `Cc1ccc(OCC(=O)Nc2ccc(C(=O)OCc3cc(=O)n4nc(C5CC5)sc4n3)cc2)cc1`, the survival is 72%.

For `CCCCc1ccc(-n2nc3ccc(NC(=O)c4cc5ccccc5o4)cc3n2)cc1`, the survival is 72%.

Regarding `COCCCn1c(SCC(=O)Nc2ccc(F)cc2)nc2c(sc3ccccc32)c1=O`, the survival is 81%.

As for `CC(C)Nc1c(-c2ccccc2)nc2ccccn12`, the survival is 105%.

For `O=C(c1ccc(F)cc1)n1nc(-c2cccnc2)nc1NCc1ccccc1`, the survival is 71%.

Regarding `Cc1ccc(NCc2cc3cc4c(cc3n(CC(=O)Nc3ccc(C)cc3)c2=O)OCCO4)cc1`, the survival is 32% (active).

Turning to `O=C(NCc1ccc(Cl)cc1)c1ccc2c(c1)NC(=O)C(CS(=O)(=O)Cc1ccccc1Cl)N2` (stereo unspecified), the survival is 94%.

As for `Cc1cccc(C)c1NC(=O)CN(C)S(=O)(=O)c1ccc2c(c1)n(C)c(=O)c(=O)n2C`, the survival was 89%.

Take `Cc1cc(Nc2ccccc2O)nc(C)n1`: the survival is 67%.

On to `CCNS(=O)(=O)c1ccc(NC(=O)CSc2nc(-c3ccco3)cc(C(F)(F)F)n2)cc1`, for which the survival is 36% (active).

On to `CC(C)Oc1ccc(C(=O)N2CC(=O)Nc3ccc(F)cc3C2c2ccc(F)cc2)cc1` (stereo unspecified), for which the survival was 53%.

Consider `CN(C)S(=O)(=O)c1ccc(S(=O)(=O)N2CCN(C=O)CC2)cc1`, for which the survival was 105%.

`CCn1c(=O)c2cc(C(=O)Nc3cc(F)ccc3F)sc2c2ccccc21`: the survival was 96%.

In the case of `Cc1ccc(NC(=O)c2nc(S(C)(=O)=O)ncc2N(Cc2ccco2)Cc2cccs2)cc1C`, the survival is 40% (active).

Turning to `OC(COc1ccc(Cl)cc1Cl)CN1CCCCC1` (stereo unspecified), the survival is 70%.

`Cc1ccn2c(Nc3ccccc3C)c(-c3ccccc3)nc2c1`: the survival is 0% (active).

Take `CC(=O)Nc1ccc(OCC(O)CN2CCN(c3ccc(C)c(Cl)c3)CC2)cc1` (stereo unspecified): the survival was 76%.

For the compound `CC(C)(C)NC(=O)c1c(N)no[n+]1[O-]`, the survival was 92%.

Take `CC(=O)c1ccc(NS(=O)(=O)c2ccc(Br)s2)cc1`: the survival is 47% (active).

Turning to `O=C(Nc1cc(Cl)ccc1O)c1cc(-c2ccc3c(c2)OCO3)on1`, the survival was 58%.

Turning to `CCN1CCSc2ccc(C(=O)NCc3cccc(Br)c3)cc21`, the survival was 46% (active).

Consider `Cc1nc(Nc2ccc(Cl)cc2)cc(-c2ccccc2)n1`, for which the survival was -4% (active).

With `O=C(Nc1ccc(Cl)c(-c2nc3cc(Cl)ccc3o2)c1)c1cc2ccccc2o1`, the survival is 70%.

Regarding `CC(=O)NCC(c1ccc2c(c1)OCO2)N1CCN(c2ccccc2)CC1` (stereo unspecified), the survival is 80%.

For the compound `CC(C)n1nc(CC(=O)O)c2ccccc2c1=O`, the survival was 79%.

As for `CCCN(CCC)S(=O)(=O)c1ccc(C(=O)N2CCC(=O)c3ccccc32)cc1`, the survival was 94%.

With `CCCSCCCNC(=O)c1ccc2c(c1)sc1nc(-c3ccc(OCC)cc3)cn12`, the survival is 55%.

Consider `COc1cccc(-c2nc(SCC(=O)NC3CCCC3)c(-c3ccc(C)cc3)[nH]2)c1`, for which the survival was 107%.

Regarding `COc1cccc(OC)c1C(=O)NCCc1sc(-c2cccc(F)c2)nc1C`, the survival is 69%.

Regarding `O=C(CCCn1c(=O)c2cccn2c2cccnc21)NCCc1ccc(Cl)cc1`, the survival is 63%.

`Cc1ccc2nc(N3CCN(c4cccc(C)c4C)CC3)c3nnnn3c2c1`: the survival is 81%.

Take `COc1c(Cl)cc(Cl)cc1/C=C(\C#N)c1nc(-c2ccc(Cl)cc2)cs1`: the survival was 122%.

For the compound `O=C(Nc1c(-c2ccc(F)cc2)nc2ccccn12)c1cccc(F)c1`, the survival is 146%.

As to `Cc1cccc(NC(=O)c2ccc(-n3c(C)nnc3C)cc2)c1`, the survival was 88%.

For the compound `COc1ccc(C)cc1NC(=O)CCc1c(C)nn(-c2ccc(N3CCCCC3)nn2)c1C`, the survival was 78%.

Turning to `Cc1ccccc1NS(=O)(=O)c1ccc2[nH]cc(C(=O)NC3CCCCC3)c(=O)c2c1`, the survival is 85%.

Turning to `O=C(CCN1CCOCC1)N1N=C(c2ccccc2)CC1c1ccco1` (stereo unspecified), the survival was 89%.

On to `COCCN1C(=O)c2[nH]nc(-c3ccccc3O)c2C1c1ccc(OCc2ccccc2)c(OC)c1` (stereo unspecified), for which the survival is 13% (active).

In the case of `COc1ccc(-c2nn[nH]n2)cc1`, the survival is 105%.

Consider `Cc1ccc(C(=O)Nc2cccc(C(=O)O)c2)cc1S(=O)(=O)N1CCCC1`, for which the survival is 81%.

In the case of `CCCCN(C)C(=O)C1CCCN(c2ncnc3onc(C)c23)C1` (stereo unspecified), the survival is 113%.

In the case of `CC(=O)Nc1nonc1-c1nnc(SCC(=O)Nc2ccc(C)c(Cl)c2)n1-c1ccccc1`, the survival is 49%.

As to `COc1ccccc1-c1cc(C(F)(F)F)nc(S(=O)(=O)CCCC(=O)Nc2cc(C)ccc2O)n1`, the survival was 47% (active).

As for `CCOC(=O)c1c(NC(=O)Cc2coc3cc(C)ccc23)sc2c1CCCC2`, the survival is 95%.

Take `CC(C)Cc1cc(C(=O)O)nc(=O)[nH]1`: the survival is 105%.

As for `Cc1ccccc1NC(=O)c1oc2c(c1C)-c1nn(Cc3cccc(Cl)c3)cc1CC2`, the survival was 35% (active).

Turning to `Cc1ccc(C)c(OCC(=O)Nc2ccc(S(=O)(=O)Nc3onc(C)c3C)cc2)c1C`, the survival is 165%.

With `O=C(c1ccco1)n1nc(-c2ccc(Cl)cc2)nc1NCc1ccc(F)cc1`, the survival is 80%.

With `Cc1ccc(NC(=O)CSc2nc3c(oc4ccccc43)c(=O)n2-c2ccc(F)cc2)c(C)c1`, the survival is 67%.

`CCOc1ccccc1C(=O)Nc1ccc2nc(N(CC)CC)cc(C)c2c1`: the survival is 65% (active).

Consider `CCN(CC)C(=O)C1CCN(c2nnc(C)c3c(C)n(-c4ccc(Cl)cc4)nc23)CC1`, for which the survival is 95%.

Turning to `COc1cccc(CNC(=O)CCc2c(C)nc3c4c(C)cc(C)nc4nn3c2C)c1`, the survival was 80%.

In the case of `CCCCOc1ccccc1NC(=O)Cn1c(-c2cncs2)nc2ccccc21`, the survival was 49% (active).

With `CCN=C1S/C(=C\c2cn(CC(=O)NCCOC)c3ccccc23)C(=O)N1CC`, the survival was 95%.

Consider `CCOc1ccc(-c2nc3c(c(CC)nn3-c3ccccc3)c3cc(OC)c(OC)cc23)cc1`, for which the survival is 78%.
